Data published in publication PMC12864922, “TDP-43 directly inhibits mRNA accumulation in neurites through modulation of mRNA stability”.
Residue numbers refer to the chain shown, from its start. Whole data set: some 9,900 sequences, median “r (bound/input frequency ratio)” near 0.7, cut for the highest 2% near 6.5. This excerpt belongs to a sample that is enriched for the highest values.

B1: ENSMUSG00000042529.274|Kcnj12 (ssRNA)
RNA: GGGAGUUCUACAGUCCGACGAUCGCUUCGAUAUCCGCAUGCUAGUGUGCUUACCUGCCACUCACCUCUCUAUCUAGUUGUCGAGUCUAGGGAAGGGCAGAGGGUGGGUCCUGGCCACUGGGUGCCACUGUGGGAGCCGGGGCACCUGUCAUUCUUUCUGAGUAGGUGGGCCUGUAUCCAGAGCAGGGUCUAGGGGCUCCUGCUCCCGGCUCAUCUCAGUGGCCUGAAGCAUUCAAAACUCUAGCCAGCCCCAUCCUCCUCCCUGCCAGAAUGGUCCAGUCCCUGGGCCCUGCUGGAGAGCAGCCUCUUGCGGUCGCACUAGUGUGGAAUUCUCGGGUGUCAAGG
B2: ENSMUSG00000004113.47|Cacna1b (ssRNA)
RNA: GGGAGUUCUACAGUCCGACGAUCGCUUCGAUAUCCGCAUGCUAGCUAUCACUGCACUUUGGGACUCAGCACUGGCGUCCGGGCGCGGCACAGCUACCACCACCCCGAUCAGGACCACUGGUGCUAGCUGCACCACGACCACCCAUGUACCAGCUCCAUGGGUGAGGGUUCCAGUUGAUGAGUUUUAUCAUCCGCUCUGGGCUGUGGGGUCACAGCCCUGGGAGGAGGGCCCUCACAUCUCGGCCUCUGUGGUGGAGGCUCCUGCUUCCCUCCCUCCCUCCCUUUUACACUGGAUAGACUAAUACUCUUGCGGUCGCACUAGUGUGGAAUUCUCGGGUGUCAAGG
B3: ENSMUSG00000004113.89|Cacna1b|48:52;211:215;227:232 (ssRNA)
RNA: GGGAGUUCUACAGUCCGACGAUCGCUUCGAUAUCCGCAUGCUAGACUAAUAAAGCCCUUUCUUAGAGGGACAUGGUUCUCUCUAUCCUCCACACAACUGCCUUCCUGGGUUCCAUGCCAGAUGUUGGAUCCUAAGCAGGAGGUAGCUGAGUUGAGAUGGACCCAGCAAAUCCAAAUCCUAUGUCAUGGCCUCCAGCAUCCAGGGUGGGUCCUUGGGACUUUUCUUAGGAGGGACUUUCUGAGCCUCGUGGAGACACACGUUUGUCCAAAACACACGCAUGGGAGAUAGGGUACCCCUGAAAGCCUCUUGCGGUCGCACUAGUGUGGAAUUCUCGGGUGUCAAGG
B4: ENSMUSG00000058297.451|Spock2 (ssRNA)
RNA: GGGAGUUCUACAGUCCGACGAUCGCUUCGAUAUCCGCAUGCUAAGCAAGCUUCGUGUUUCCUCAGGAGCAAGGUCACACAGGUCAGAUUAUUGUCGGUCCUGCGGGCCUCAUCCUUGAAUAAGCUGCCUGCCCAGUUCCUCCAUCCGUGUUCCUGCCUGCUCCCGUUCCCUUGUUGCGGGCAGGAGAGGUAGGGCUGUGUUGGAAAGAGUUCAACCAAAUUACGGCAGCACCACAUCUUGCCGAGCCCUGGAGCUGCCCUACUAAGAGCCUCCUUAGCCCUGGGUGCUGGGAAGGAUGGUGUACUCUUGCGGUCGCACUAGUGUGGAAUUCUCGGGUGUCAAGG
B5: ENSMUSG00000061578.871|Ksr2 (ssRNA)
RNA: GGGAGUUCUACAGUCCGACGAUCGCUUCGAUAUCCGCAUGCUAUUAGGUCAGAGGUAUCAAUACAUCUCCGGAAACAUCGUCACAGAUACCUAGAGGUACUUCAUUGAUCCCUUGAAAAGCAUGUCUUAAUUCUGUUAAGAUGUCAAUCAAGAUUACACAUCUCACUGCUUCACAGGCCAUCAGGGCCCCAUUCUGAGGUCCUGGGACACUACCCAAACCCUAGCACUCUCCCAGUGACUCUCCUAUGAGUACAUAUGCCAUCCUGCUUCCUUUGUGGCAAAACCCUGGGUCACCCAGAGACACUCUUGCGGUCGCACUAGUGUGGAAUUCUCGGGUGUCAAGG
B6: ENSMUSG00000058297.469|Spock2 (ssRNA)
RNA: GGGAGUUCUACAGUCCGACGAUCGCUUCGAUAUCCGCAUGCUACCUGCCUGCUCCCGUUCCCUUGUUGCGGGCAGGAGAGGUAGGGCUGUGUUGGAAAGAGUUCAACCAAAUUACGGCAGCACCACAUCUUGCCGAGCCCUGGAGCUGCCCUACUAAGAGCCUCCUUAGCCCUGGGUGCUGGGAAGGAUGGUGUACGUUGGGGAAGUUUGAGGUUGGAGAGAGUAAAUGUGCCUUGAGAGACCACUCAGAGGUCCCAGGAGGAACGGGGGCGGGGCUUAGCCUGGGAGUUCUGGCAGGAGGCACUCUUGCGGUCGCACUAGUGUGGAAUUCUCGGGUGUCAAGG
B7: ENSMUSG00000058297.471|Spock2|33:37 (ssRNA)
RNA: GGGAGUUCUACAGUCCGACGAUCGCUUCGAUAUCCGCAUGCUACGUUCCCUUGUUGCGGGCAGGAGAGGUAGGGCACACAUGGAAAGAGUUCAACCAAAUUACGGCAGCACCACAUCUUGCCGAGCCCUGGAGCUGCCCUACUAAGAGCCUCCUUAGCCCUGGGUGCUGGGAAGGAUGGUGUACGUUGGGGAAGUUUGAGGUUGGAGAGAGUAAAUGUGCCUUGAGAGACCACUCAGAGGUCCCAGGAGGAACGGGGGCGGGGCUUAGCCUGGGAGUUCUGGCAGGAGGCAAAGUUGGUGAGACUCUUGCGGUCGCACUAGUGUGGAAUUCUCGGGUGUCAAGG
B8: ENSMUSG00000058297.472|Spock2 (ssRNA)
RNA: GGGAGUUCUACAGUCCGACGAUCGCUUCGAUAUCCGCAUGCUACUUGUUGCGGGCAGGAGAGGUAGGGCUGUGUUGGAAAGAGUUCAACCAAAUUACGGCAGCACCACAUCUUGCCGAGCCCUGGAGCUGCCCUACUAAGAGCCUCCUUAGCCCUGGGUGCUGGGAAGGAUGGUGUACGUUGGGGAAGUUUGAGGUUGGAGAGAGUAAAUGUGCCUUGAGAGACCACUCAGAGGUCCCAGGAGGAACGGGGGCGGGGCUUAGCCUGGGAGUUCUGGCAGGAGGCAAAGUUGGUGAGAGUCCUGCUCUUGCGGUCGCACUAGUGUGGAAUUCUCGGGUGUCAAGG
B9: ENSMUSG00000058297.474|Spock2 (ssRNA)
RNA: GGGAGUUCUACAGUCCGACGAUCGCUUCGAUAUCCGCAUGCUAAGGAGAGGUAGGGCUGUGUUGGAAAGAGUUCAACCAAAUUACGGCAGCACCACAUCUUGCCGAGCCCUGGAGCUGCCCUACUAAGAGCCUCCUUAGCCCUGGGUGCUGGGAAGGAUGGUGUACGUUGGGGAAGUUUGAGGUUGGAGAGAGUAAAUGUGCCUUGAGAGACCACUCAGAGGUCCCAGGAGGAACGGGGGCGGGGCUUAGCCUGGGAGUUCUGGCAGGAGGCAAAGUUGGUGAGAGUCCUGGGACAUCUUACCCUCUUGCGGUCGCACUAGUGUGGAAUUCUCGGGUGUCAAGG
B10: ENSMUSG00000058297.471|Spock2 (ssRNA)
RNA: B7 RNA with A76U, C77G, A78U, C79G, A80U
B11: ENSMUSG00000058297.474|Spock2|15:19 (ssRNA)
RNA: B9 RNA with U58A, G59C, U60A, G61C, U62A
B12: ENSMUSG00000058297.470|Spock2|39:43 (ssRNA)
RNA: GGGAGUUCUACAGUCCGACGAUCGCUUCGAUAUCCGCAUGCUAUGCUCCCGUUCCCUUGUUGCGGGCAGGAGAGGUAGGGCACACAUGGAAAGAGUUCAACCAAAUUACGGCAGCACCACAUCUUGCCGAGCCCUGGAGCUGCCCUACUAAGAGCCUCCUUAGCCCUGGGUGCUGGGAAGGAUGGUGUACGUUGGGGAAGUUUGAGGUUGGAGAGAGUAAAUGUGCCUUGAGAGACCACUCAGAGGUCCCAGGAGGAACGGGGGCGGGGCUUAGCCUGGGAGUUCUGGCAGGAGGCAAAGUUGCUCUUGCGGUCGCACUAGUGUGGAAUUCUCGGGUGUCAAGG
B13: ENSMUSG00000058297.472|Spock2|27:31 (ssRNA)
RNA: B8 RNA with U70A, G71C, U72A, G73C, U74A
B14: ENSMUSG00000058297.473|Spock2|21:25 (ssRNA)
RNA: GGGAGUUCUACAGUCCGACGAUCGCUUCGAUAUCCGCAUGCUAGCGGGCAGGAGAGGUAGGGCACACAUGGAAAGAGUUCAACCAAAUUACGGCAGCACCACAUCUUGCCGAGCCCUGGAGCUGCCCUACUAAGAGCCUCCUUAGCCCUGGGUGCUGGGAAGGAUGGUGUACGUUGGGGAAGUUUGAGGUUGGAGAGAGUAAAUGUGCCUUGAGAGACCACUCAGAGGUCCCAGGAGGAACGGGGGCGGGGCUUAGCCUGGGAGUUCUGGCAGGAGGCAAAGUUGGUGAGAGUCCUGGGACAUCUCUUGCGGUCGCACUAGUGUGGAAUUCUCGGGUGUCAAGG
B15: ENSMUSG00000058297.470|Spock2 (ssRNA)
RNA: B12 RNA with A82U, C83G, A84U, C85G, A86U
B16: ENSMUSG00000058297.468|Spock2 (ssRNA)
RNA: GGGAGUUCUACAGUCCGACGAUCGCUUCGAUAUCCGCAUGCUACGUGUUCCUGCCUGCUCCCGUUCCCUUGUUGCGGGCAGGAGAGGUAGGGCUGUGUUGGAAAGAGUUCAACCAAAUUACGGCAGCACCACAUCUUGCCGAGCCCUGGAGCUGCCCUACUAAGAGCCUCCUUAGCCCUGGGUGCUGGGAAGGAUGGUGUACGUUGGGGAAGUUUGAGGUUGGAGAGAGUAAAUGUGCCUUGAGAGACCACUCAGAGGUCCCAGGAGGAACGGGGGCGGGGCUUAGCCUGGGAGUUCUGGCAGCUCUUGCGGUCGCACUAGUGUGGAAUUCUCGGGUGUCAAGG
B17: ENSMUSG00000058297.473|Spock2 (ssRNA)
RNA: B14 RNA with A64U, C65G, A66U, C67G, A68U

Target: TDP-43 (Homo sapiens, UniProt Q13148 1-414)
Assay: RNA Bind-n-Seq with designed 260-mer pool; 25 mM Tris-HCl, 150 mM KCl, 3 mM MgCl2, BSA (printed 500 mg/mL), 20 units/mL SUPERase IN; pH not stated; 500 nM RNA pool, 1 h, 4 C; TDP-43 5, 50, 500 nM; high values mean tight binding
Settings: protein: recombinant; tags: SBP (GST cleaved off with PreScission; pGEX-GST-SBP)
Outline: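 Duplicate measurements used two independent batches of recombinant SBP-tagged TDP-43, which was captured on streptavidin beads at 5, 50 or 500 nM. The beads were incubated with 500 nM of an in vitro-transcribed 260-nt 3′ UTR oligo pool for 1 h at 4 °C in 25 mM Tris-HCl, 150 mM KCl, 3 mM MgCl2, BSA and SUPERase IN. After washing, biotin elution, reverse transcription, PCR amplification and sequencing, binding was expressed as R: each oligo's normalized read abundance in the bound sample over its abundance in input.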

Chain of TDP-43 (Q13148 whole entry): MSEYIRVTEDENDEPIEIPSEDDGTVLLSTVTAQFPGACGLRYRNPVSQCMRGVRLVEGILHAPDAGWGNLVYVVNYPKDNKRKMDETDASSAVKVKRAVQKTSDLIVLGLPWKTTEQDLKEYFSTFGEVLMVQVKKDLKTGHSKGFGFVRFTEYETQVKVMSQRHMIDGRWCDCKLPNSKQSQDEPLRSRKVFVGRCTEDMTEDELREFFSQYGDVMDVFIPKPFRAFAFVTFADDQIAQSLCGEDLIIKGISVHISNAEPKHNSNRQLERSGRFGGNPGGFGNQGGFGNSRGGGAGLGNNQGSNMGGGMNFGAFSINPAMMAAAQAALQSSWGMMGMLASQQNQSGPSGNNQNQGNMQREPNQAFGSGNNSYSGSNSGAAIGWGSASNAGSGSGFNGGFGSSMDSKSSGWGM

Binder | binding signal
B1 | 0.622 R (bound/input frequency ratio)
B2 | 0.27 R (bound/input frequency ratio)
B3 | 0.504 R (bound/input frequency ratio)
B4 | 0.383 R (bound/input frequency ratio)
B5 | 0.301 R (bound/input frequency ratio)
B6 | 2.58 R (bound/input frequency ratio)
B7 | 4.19 R (bound/input frequency ratio)
B8 | 7.38 R (bound/input frequency ratio)
B9 | 5.67 R (bound/input frequency ratio)
B10 | 7.28 R (bound/input frequency ratio)
B11 | 3.2 R (bound/input frequency ratio)
B12 | 5.26 R (bound/input frequency ratio)
B13 | 4.63 R (bound/input frequency ratio)
B14 | 3.59 R (bound/input frequency ratio)
B15 | 8.94 R (bound/input frequency ratio)
B16 | 3.47 R (bound/input frequency ratio)
B17 | 6.95 R (bound/input frequency ratio)
